Drawing on PubChem BioAssay (Tox21), this text covers Potency, activity change, positive = activation and max response for eight molecules.

Assay [1] can be described thus: qHTS assay to identify small molecule agonists of H2AX - cell viability counter screen (AID 1224847; calls by dose curve; also: nearly all actives have a fitted effect of over 30% in size; also: potency is read from the fitted curve at half-maximal effect). Summed up: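 Quantitative HTS viability measurement: CHO-K1 wild-type cells in serum (10% FBS) medium, short 3 hr drug exposure at 37C with 0.76% DMSO, CellTiter-Glo luminescent detection.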
Assay [2] can be described thus: A CellTox Green Cytotoxicity Assay to monitor cytotoxicity in HEK293 cells - 40 hour (AID 1224871). Also: nearly all actives have a fitted effect of over 45% in size. Also: potency is read from the fitted curve at half-maximal effect. The method, boiled down: (§1)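 Fluorescence from a DNA-binding dye excluded by viable cells was measured repeatedly in the same HEK293 wells (600 cells/well) during continuous compound exposure at 37 C. Each assay gives one read point: 0, 8, 16, 24, 32 or 40 h.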
Assay [3] is described as follows: A CellTox Green Cytotoxicity Assay to monitor cytotoxicity in HEK293 cells - 24 hour (AID 1224875). Also: nearly all actives have a fitted effect of over 45% in size. Also: potency is read from the fitted curve at half-maximal effect. Summed up: as §1
A short description of assay [4]: A CellTox Green Cytotoxicity Assay to monitor cytotoxicity in HepG2 cells - 16 hour (AID 1224876). Also: nearly all actives have a fitted effect of over 45% in size. The method, boiled down:
(§2)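 Real-time cytotoxicity: fluorescence of a cell-impermeant cyanine dye binding DNA of dead HepG2 cells, measured repeatedly (0–40 h) during compound exposure at 37 C. Cells seeded 600/well with reagent, dosed after 5 h.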

Assay [5] in a line: A CellTox Green Cytotoxicity Assay to monitor cytotoxicity in HepG2 cells - 24 hour (AID 1224878). Also: nearly all actives have a fitted effect of over 45% in size. Also: potency is read from the fitted curve at half-maximal effect. Summed up: as §2
Assay [6] is described as follows: A CellTox Green Cytotoxicity Assay to monitor cytotoxicity in HepG2 cells - 40 hour (AID 1224879). Also: nearly all actives have a fitted effect of over 40% in size. Also: potency is read from the fitted curve at half-maximal effect. Summed up:
as §2

Assay [7] can be described thus: qHTS RealTime-Glo MT Cell Viability Assay in HEK293 cells - 0 hour (AID 1224880). The method, boiled down: (§3)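 Luminescence, which tracks viable cell number through reduction of the prosubstrate to a NanoLuc substrate, was read over continuous 37 C culture. Cells (600/well) were premixed with reagent and rested 5 h before 23 nL of compound in DMSO was pinned.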
A general note: qHTS replaces the single test concentration by a dilution series.

The nature of assay [8]: qHTS assay to identify small molecule antagonists of the estrogen related receptor (ERR) signaling pathway from Tox21 library (AID 1224848). Also: nearly all actives have a fitted effect of over 50% in size. Also: potency is read from the fitted curve at half-maximal effect. The method, boiled down:
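ERR cell line, 2,000 cells/well. 6 h settle, then compound (DMSO) added; 18 h at 37 C; ONE-Glo luminescence after 30 min RT.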

The nature of assay [9]: qHTS assay to identify small molecule agonists of the estrogen related receptor (ERR) signaling pathway from Tox21 library (AID 1224849; calls by dose curve; also: nearly all actives have a fitted effect of over 15% in size). To be noted: ERR reporter cell line, ONE-Glo luciferase, 18 h. Summed up:
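Luminescent agonist read-out (One-Glo, 30-minute room-temperature incubation) following 18-hour compound treatment at 37 C of the ERR cell line, which had been plated 6 hours before dosing.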

A short description of assay [10]: A CellTox Green Cytotoxicity Assay to monitor cytotoxicity in HEK293 cells - 0 hour (AID 1224869). Also: nearly all actives have a fitted effect of over 50% in size. The method, boiled down:
as §1

Assay [11] can be described thus: qHTS RealTime-Glo MT Cell Viability Assay in HepG2 cells - 40 hour (AID 1224870). Also: nearly all actives have a fitted effect of over 50% in size. Also: potency is read from the fitted curve at half-maximal effect. The method, boiled down: (§4)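 Real-time viability: cells seeded at 600 per well together with NanoLuc and cell-permeant prosubstrate, compounds added after 5 h incubation. Luminescence tracked at 0, 8, 16, 24, 32 and 40 h of exposure.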
Assay [12] is described as follows: qHTS RealTime-Glo MT Cell Viability Assay in HEK293 cells - 16 hour (AID 1224872). Also: nearly all actives have a fitted effect of over 50% in size. Also: potency is read from the fitted curve at half-maximal effect. The method, boiled down:
(§5)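 Tox21 10K qHTS, HEK293, 600 cells/well, RealTime-Glo reagent co-dispensed with cells; 5 h preincubation, compound by pintool, 37 C, luminescence at 0–40 h.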

Assay [13] is described as follows: qHTS RealTime-Glo MT Cell Viability Assay in HepG2 cells - 8 hour (AID 1224873). Also: nearly all actives have a fitted effect of over 55% in size. Summed up: as §4
Assay [14] is described as follows: qHTS RealTime-Glo MT Cell Viability Assay in HEK293 cells - 40 hour (AID 1224874). Also: nearly all actives have a fitted effect of over 50% in size. Also: potency is read from the fitted curve at half-maximal effect. To be noted: RealTime-Glo luminescence; max response: stronger effect = lower value. The method, boiled down: as §3
Assay [15] can be described thus: qHTS RealTime-Glo MT Cell Viability Assay in HepG2 cells - 32 hour (AID 1224877). Also: nearly all actives have a fitted effect of over 55% in size. Also: potency is read from the fitted curve at half-maximal effect. The method, boiled down:
(§6)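 Cells + NanoLuc/prosubstrate dispensed (600 cells/well) → 5 h at 37 C/5% CO2 → compounds in DMSO transferred → 40 h incubation at 37 C, luminescence read at 0, 8, 16, 24, 32, 40 h.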

Assay [16] can be described thus: qHTS RealTime-Glo MT Cell Viability Assay in HEK293 cells - 32 hour (AID 1224868). Also: nearly all actives have a fitted effect of over 50% in size. Also: potency is read from the fitted curve at half-maximal effect. Summed up: as §5
Assay [17] is described as follows: qHTS RealTime-Glo MT Cell Viability Assay in HepG2 cells - 24 hour (AID 1224867). Also: nearly all actives have a fitted effect of over 50% in size. Summed up: as §6
Where [18] appears, read: at 92.4 µM (top of the series) unless noted.

Structures are written as SMILES. Several values for one entry are separate records, joined by “and”; a condition that tells them apart may be missing. Identical values can stand only once. Records with an inconclusive call do not appear. Where a structure was tested more than once in an assay, its records may differ in their call. Activity calls are given as the source filed them. Unless noted, calls follow the shape of the dose curve; as a rule, active = well fitted curve in the direction sought with a large enough effect in the repeat runs; inconclusive = weak or mixed curves; inactive = no such curve, though single readings can be large; an effect the other way counts as inactive or inconclusive.
% is scaled to controls: 0 for no effect and ±100 for the full control effect.

Consider `Clc1ccc(CSC(Cn2ccnc2)c2ccc(Cl)cc2Cl)cc1` (stereo not given), for which the Potency in assay [1] was 49.2 µM (active). Moreover, the Potency entry in assay [2], in [3], in assay [4], in [5], in [6] and in assay [7] was “inactive” in each case.
With `O=C/C(Cl)=C(/Cl)C(=O)O`, the Potency entry in assay [1], in assay [8], in assay [10], in assay [11], in [2] and in [12] was “inactive” in each case. Also, the Potency result in assay [13], in assay [3], in assay [4], in [15], in assay [5] and in [7] was “inactive” in each case. Also, the activity change, positive = activation in assay [9] (setting [18]) was -23.8% (inactive) and 0.311% (inactive). The max response in assay [14] is 20.3% (inactive). The Potency in assay [6] was 48.9 µM (active).
With `COc1cccc2c1C(=O)c1c(O)c3c(c(O)c1C2=O)C[C@@](O)(C(=O)CO)CC3OC1CC(N2CCOC(OC)C2)C(O)C(C)O1` (stereo not given in full), the Potency entry in assay [1], in assay [8], in [10], in [2], in assay [3] and in assay [7] was “inactive” each time. Moreover, the activity change, positive = activation in [9] (setting [18]) was -10.4% [at 42.5 µM] (inactive). Also, the Potency in assay [16] was 0.0301 µM (active); in assay [11], 0.0338 µM (active); in assay [14], 0.0213 µM (active); in assay [15] it was 0.0425 µM (active); in assay [6], 0.0425 µM (active).
For `Clc1ccc(C(c2ccccc2Cl)C(Cl)(Cl)Cl)cc1` (stereo not given), the Potency in assay [1] is 101 µM (active) and 66.2 µM (active); in assay [8] it was 61.5 µM (active) and 40.2 µM (active); in assay [16], 49.3 µM (active) and inactive; in [2], 43.9 µM (active) and inactive; in assay [12] it was 49.3 µM (active) and inactive. Besides, the activity change, positive = activation in assay [9] (at 42.5 µM (top of the series)) was -15.1% (inactive); in assay [9] (at 92.4 µM (top of the series)) it was -41.5% (inactive). The Potency entry in [17], in assay [11], in [13], in assay [3], in [4] and in assay [15] was “inactive” in each case. Moreover, the Potency entry in assay [5], in assay [6] and in [7] was “inactive” throughout.
As to `O=[N+]([O-])O.O=[N+]([O-])O.[Cd]`, the Potency is 49 µM (active) in assay [16]; 6.92 µM (active) in assay [2]; 24.5 µM (active) in assay [14]; 49 µM (active) in assay [5]; 43.6 µM (active) in assay [6]. The Potency entry in assay [10], in assay [11], in assay [13], in assay [4] and in assay [7] was “inactive” each time.
Take `C=CCC1=C(C)C(OC(=O)C2C(C=C(C)C)C2(C)C)CC1=O` (stereo not given): the Potency in assay [1] was 60.1 µM (active); in assay [8], 20.5 µM (active); in [16] it was 26 µM (active); in assay [12], 20.7 µM (active); in assay [14] it was 41.2 µM (active); in [3], 51.9 µM (active). Further, in assay [9] (setting [18]), the activity change, positive = activation is -28.6% (inactive). The Potency entry in assay [10], in assay [11], in assay [15] and in assay [7] was “inactive” throughout.
In the case of `Nc1ccc(Cc2ccc(N)c(Cl)c2)cc1Cl`, the Potency is 26.4 µM (active) in assay [8], 26.6 µM (active) in assay [16], 29.9 µM (active) in [12] and 23.7 µM (active) in assay [14]. Besides, the activity change, positive = activation in [9] (setting [18]) is -35.2% (inactive). In addition, the Potency entry in assay [17], in assay [10], in assay [11], in assay [2], in assay [3] and in assay [4] was “inactive” in each case. In addition, the Potency result in assay [5], in [6] and in [7] was “inactive” throughout.
For the molecule `O=C(CCl)C(Cl)Cl`, the Potency entry in [1], in assay [10], in [13], in assay [4] and in [7] was “inactive” in each case. Further, the Potency is 43.7 µM (active) in assay [8], 17.5 µM (active) in [16], 17.5 µM (active) in assay [12] and 49.4 µM (active) in assay [6]. Besides, in assay [9] (setting [18]), the activity change, positive = activation is -73% (inactive).
